{"source": "PubChem BioAssay (EPA / NIEHS)", "note": "Values joined by “and” are separate entries in the source; they are usually repeats but may differ in a detail not shown here. Identical values can stand only once. A structure can be active in one record and inactive in another. Active and inactive are the calls of the source. The calls were made as follows: active = hit-call score of the fitted dose curve at least 0.9, where 1 is the maximum; inactive = score below 0.9."}
{"molecular_target": "Hepatocyte nuclear factor 6 (Homo sapiens) (UniProt Q9UBC0)", "sequence (Q9UBC0 whole entry, looked up)": "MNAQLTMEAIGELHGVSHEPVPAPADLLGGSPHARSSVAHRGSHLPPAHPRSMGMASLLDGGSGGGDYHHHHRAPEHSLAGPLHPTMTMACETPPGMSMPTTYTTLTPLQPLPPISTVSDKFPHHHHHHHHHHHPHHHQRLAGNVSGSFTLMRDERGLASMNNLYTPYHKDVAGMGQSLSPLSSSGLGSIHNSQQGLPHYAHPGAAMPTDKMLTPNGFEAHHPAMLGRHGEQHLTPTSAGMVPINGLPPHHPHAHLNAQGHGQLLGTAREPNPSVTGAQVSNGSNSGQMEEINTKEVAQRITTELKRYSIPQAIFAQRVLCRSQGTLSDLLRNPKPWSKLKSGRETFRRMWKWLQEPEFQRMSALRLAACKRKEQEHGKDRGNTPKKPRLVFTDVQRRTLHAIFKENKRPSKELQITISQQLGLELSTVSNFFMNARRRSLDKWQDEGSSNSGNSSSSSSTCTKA", "test": "ATG_HNF6_CIS: Attagene CIS-FACTORIAL HepG2 Assay for human Hepatocyte Nuclear Factor 6 (HNF6) (AID 2282952)", "conditions": "HepG2 Attagene cis-factorial HNF6 reporter transcription; actives raise or lower the signal", "procedure": "ATG_CIS is a cell-based, multiplexed-readout assay that uses HepG2, a human liver cell line, with measurements taken at 24 hours after chemical dosing in a 24-well plate.ATG_HNF6_CIS is one of 52 assay component(s) measured or calculated from the ATG_CIS assay. It is designed to make measurements of mRNA induction, a form of inducible reporter, as detected with fluorescence intensity signals by Reverse transcription polymerase chain reaction (RT-PCR) and Capillary electrophoresis technology.Data from the assay component ATG_HNF6_CIS was analyzed into 1 assay endpoint. This assay endpoint, ATG_HNF6_CIS, was analyzed with bidirectional fitting relative to DMSO as the negative control and baseline of activity. Using a type of inducible reporter, measures of mRNA for gain or loss-of-signal activity can be used to understand the reporter gene at the transcription factor-level as they relate to the gene ONECUT1. Furthermore, this assay endpoint can be referred to as a primary readout, because this assay has produced multiple assay endpoints where this one serves a reporter gene function. To generalize the intended target to other relatable targets, this assay endpoint is annotated to the dna binding intended target family, where the subfamily is homeobox protein.\nHuman liver HepG2 cells are transiently transfected with multiple reporter transcription units (MRTUs) in 6-well plates using FuGene 6 reagent (Roche; 3 ml FuGene/1 mg DNA). The MRTU constructs are regulated by a cis-regulating element (promoter). […] A major difference between the CIS and TRANS system is that in CIS activities of endogenous TFs are measured, whereas the TRANS assay evaluates changes in activities of exogenous, chimeric NR-Gal4 proteins. […] At the end of 24 hour incubation, total RNA was isolated using TriZol reagent (Invitrogen). The isolated RNA is then reverse-transcribed using oligo(dT) primer and Mo-MLV reverse transcriptase (Invitrogen) with DNAse I (Ambion) treatment for 30 min. The one-tenth of the produced cDNA was amplified by PCR using Taq DNA polymerase (Invitrogen) and two reporter sequence-specific primers. The PCR products were fluorescently labeled by primer extension with 6-arboxyfluorescein (6-FAM) 5'-labeled reporter sequence-specific primer (2 min at 95 C, 20 s at 68 C and 10 min at 72 C) and these products were digested with 5U of HpaI (New England Biolabs) for 2h at 37 C. The fragments were purified using Qiaquick PCR columns (Qiagen), analyzed on an ABI 3130xL genetic analyzer (Applied Biosystems) with peak positions identified by using a set of X-rhodamine (ROX)-labeled MapMarker1000 molecular weight standards (BioVentures). The raw capillary electrophoresis data was processed using Attagraph software (Attagene)."}
{"smiles": "CC(=O)CCc1ccc(O)cc1", "outcome": "inactive"}
{"smiles": "CCC(=O)OC(C)(C)C1CC=C(C)CC1", "note": "(stereo not given)", "outcome": "inactive"}
{"smiles": "CC(=O)c1ccc(C)cc1", "outcome": "inactive"}
{"smiles": "N#CCCNCCC#N", "outcome": "inactive"}
{"smiles": "CC/C=C\\CCOC(=O)C(C)C", "outcome": "inactive"}
{"smiles": "OCC=Cc1ccccc1", "outcome": "inactive"}
{"smiles": "Cc1ccncc1", "outcome": "inactive"}
{"smiles": "CC/C=C\\C#N", "outcome": "inactive"}
{"smiles": "CCCOC(=O)CC", "outcome": "inactive"}
{"smiles": "O=c1cc[nH]cc1", "outcome": "inactive"}
{"smiles": "CCCCCCC(O)CCOC(C)=O", "note": "(stereo not given)", "outcome": "inactive"}
{"smiles": "CCC(C)(CCCC(C)C)OC(C)=O", "note": "(stereo not given)", "outcome": "inactive"}
{"smiles": "CC/C=C\\CCCCO", "outcome": "inactive"}
{"smiles": "C#C[C@]1(O)CC[C@H]2[C@@H]3CCc4cc(O)ccc4[C@H]3CC[C@@]21C", "outcome": "inactive", "AC50": "58.1 µM (active) and 100 µM (active)"}
{"smiles": "CCOCC(C)O", "note": "(stereo not given)", "outcome": "inactive"}
{"smiles": "C=COCC1CCC(COC=C)CC1", "note": "(stereo not given)", "outcome": "inactive"}
{"smiles": "CCNC(=S)NCC", "outcome": "inactive"}
{"smiles": "CCOC(=O)CC(C)C", "outcome": "inactive"}
{"smiles": "O=[N+]([O-])c1cc(N(CCO)CCO)ccc1NCCO", "outcome": "inactive"}
{"smiles": "Cc1cccc(C)c1", "outcome": "inactive"}
{"smiles": "C=C(C)C(N)=O", "outcome": "inactive"}
{"smiles": "[Cl][Dy]([Cl])[Cl]", "outcome": "inactive"}
{"smiles": "Cc1cccc(O)c1", "outcome": "inactive"}
{"smiles": "C=CC(C)(CCC=C(C)C)OC(=O)CC", "note": "(stereo not given)", "outcome": "inactive"}
{"smiles": "C=C(C)CCCC(C)CCO", "note": "(stereo not given)", "outcome": "inactive"}
{"smiles": "OCCN1CCOCC1", "outcome": "inactive"}
{"smiles": "CC(=O)CCC=C(C)CCC=C(C)C", "outcome": "inactive"}
{"smiles": "CC1=CCC(C(C)(C)O)CC1", "note": "(stereo not given)", "outcome": "inactive"}
{"smiles": "Cc1cc(O)c(C)c(C)c1O", "outcome": "inactive"}
{"smiles": "CCCCCC#CC(=O)OC", "outcome": "inactive"}
{"smiles": "CCCO", "outcome": "inactive"}
{"smiles": "OC[C@@H](O)[C@H](O)[C@@H](O)[C@@H](O)CO", "outcome": "inactive"}
{"smiles": "O=C(O)CS", "outcome": "inactive"}
{"smiles": "COc1ccc(C(C)=O)cc1", "outcome": "inactive"}
{"smiles": "c1coc(CNc2ncnc3nc[nH]c23)c1", "outcome": "inactive"}
{"smiles": "COc1ccccc1O", "outcome": "inactive"}
{"smiles": "CC1(C)[C@H](C=C(Cl)Cl)[C@H]1C(=O)OCc1cccc(Oc2ccccc2)c1", "outcome": "inactive"}
{"smiles": "O=S(=O)(O)c1cc(S(=O)(=O)O)c2c(N=Nc3ccccc3)c(O)ccc2c1", "outcome": "inactive"}
{"smiles": "CCOC(=O)CCCCCCCCC(=O)OCC", "outcome": "inactive"}
